{
  "source": "PubChem BioAssay (NCI)",
  "note": "Compounds without any hit were thinned out: in the full panel of roughly 83,000, 20% have a hit.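 Interpretation: 100, growth as untreated; towards 0, rising growth inhibition; 0, no net growth; 0 to -100, cell death. Compounds scoring below 10 were considered active.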 The source made the active and inactive calls.",
  "data": [
    {"test_system": "A498 renal", "experiment": "NCI-60 one-dose screen, 48 h (100 = growth as untreated, 0 = no growth, -100 = all killed)", "conditions": "10 µM unless noted", "values": [
      {"compound": "O=C(NCc1ccc(Cn2c(=O)sn(-c3ccccc3)c2=O)cc1)OCc1ccc2c(Br)cc(Br)c(O)c2n1", "growth": "-41.6% (active)"},
      {"compound": "N#CCCc1c[nH]c2ccccc12", "growth": "103% (inactive)"},
      {"compound": "C=CCCCCCCCCC(=O)OC(C)C", "growth": "91.4% (inactive)"},
      {"compound": "COc1cc2c(cc1OCCCCCOc1ccc(-n3c(C)nc4ccccc4c3=O)cc1)N=C[C@@H]1CCCN1C2=O", "growth": "-71.9% (active)"},
      {"compound": "Cc1cccc(/C=C2\\N=C(c3ccccc3)N(c3ccc(S(N)(=O)=O)cc3)C2=O)c1", "growth": "101% (inactive)"},
      {"compound": "Clc1ccc(/C=N/Nc2nc3ccccc3s2)c(Cl)c1", "growth": "81.6% (inactive)"},
      {"compound": "CCOC(=O)COc1c(C)cc(SSc2cc(C)c(OCC(=O)OCC)c(C)c2)cc1C", "growth": "99.8% (inactive)"},
      {"compound": "Nc1nc(Nc2ccccc2)c2ncn(Cc3cc4c(cc3Br)OCO4)c2n1", "growth": "-3.53% (active)"},
      {"compound": "CCOC(=O)c1c[nH]n2c(=S)ncnc12", "growth": "98.5% (inactive)"},
      {"compound": "CC1(C)CC[C@]2(C(N)=O)CC[C@]3(C)C(=CC[C@@H]4[C@@]5(C)C/C(=C/c6cccnc6)C(=O)C(C)(C)[C@@H]5CC[C@]43C)[C@@H]2C1", "growth": "-83.4% [100 µM] (active)"},
      {"compound": "O=[N+]([O-])c1cc(CCl)ccc1OCCBr", "growth": "91.9% (inactive)"},
      {"compound": "O=C1COCCN1c1ccc(Nc2nc(Cl)nc(N3CCOCC3)n2)cc1", "growth": "73.7% (inactive)"},
      {"compound": "O=C(OCc1ccc2c(Cl)cc(Cl)c(O)c2n1)N1CCNCC1", "growth": "24.3% (inactive)"},
      {"compound": "Cc1ccc(S(=O)(=O)NCCCNc2nccc(-c3c(-c4cccc(F)c4)nc4occn34)n2)cc1", "growth": "57.5% (inactive)"}
    ]}
  ]
}
